Screening data from PubChem.
This is one part of a sample in which hits are shown more often than they occur.
C diff growth: blocks growth of Clostridium difficile; Clostridium difficile clinical isolate growth, OD600, 24 h; active compounds read low; growth activity, negative = inhibition, % at 16 µg/mL (by protocol); actives 0.25% (n = 86,000);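 active = mean growth activity at or below -80% and every replicate also at or below -80%; inconclusive = mean at or below -80% but some replicate above -80%; inactive = mean growth activity above -80%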;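 note: 0% = DMSO wells and -100% = levofloxacin 16 µg/mL wells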
T cruzi growth-1: T. cruzi proliferation inhibition; T. cruzi beta-gal in NIH3T3, GalScreen luminescence, 90 h; inhibition, % at 8.34 µM; actives 5.9% (n = 77,000); AID 624255;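 active = mean inhibition above about 93%, with at least 55% of replicates each passing it, limit read from the data, passing the limit was not always enough; inconclusive = only one of those two conditions holds; inactive = neither condition holds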
T cruzi growth-2: blocks T. cruzi growth in NIH3T3 host cells; inhibition, % at 8.35 µM; AID 651739; shares compounds with T cruzi growth-1; T. cruzi beta-gal in NIH3T3, GalScreen luminescence, 90 h; actives 72% (n = 5,600);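 active = mean replicate inhibition above about 95% and at least 55% of replicates individually reaching it, limit read from the data; inconclusive = only one of the two criteria is met; inactive = neither criterion is met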
T cruzi growth-3: inhibitors of T. cruzi proliferation; AID 651740; inhibition, % at 2.09 µM; T. cruzi beta-gal in NIH3T3, GalScreen luminescence, 90 h; shares compounds with T cruzi growth-1; actives 21% (n = 5,600);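 active = mean inhibition above about 95%, with at least 55% of replicates also reaching it, limit read from the data; inconclusive = meets just one of the two conditions; inactive = meets neither condition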;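 note: plate controls were neutral control median for no effect and positive control median for full effect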
NIH3T3 tox: NIH/3T3 (mouse) viability loss | cytotoxicity (signal decrease), % at 8.35 µM | shares compounds with T cruzi growth-1 | actives 14% (n = 5,600) | NIH/3T3 viability, CellTiter-Glo ATP luminescence, 90 h;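 active = mean signal decrease across replicates above about 35% based on untreated-well scatter, with enough replicates individually passing, limit read from the data; inconclusive = no rule stated though some were filed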;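 note: 0% = median of neutral control wells and 100% = median of positive control wells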
3T3 cytotox 2: kills mouse NIH/3T3 fibroblasts. shares compounds with T cruzi growth-1. NIH/3T3 viability, CellTiter-Glo ATP luminescence, 90 h. inhibition, % at 24.9 µM. actives 56% (n = 5,600);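 active = mean loss of cell viability signal at or above a set limit, and enough replicates individually reaching it; inconclusive = meets only the mean limit or only the replicate share; inactive = meets neither condition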;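 note: 0% = median of neutral control wells and 100% = median of positive control wells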
An asterisk follows results filed as active; ? = inconclusive; / = no result given.

SMILES | C diff growth | T cruzi growth-1 | T cruzi growth-2 | T cruzi growth-3 | NIH3T3 tox | 3T3 cytotox 2
CCC(=O)N(C)C[C@@H]1Oc2cc(C#CCC3CCCC3)ccc2S(=O)(=O)N([C@H](C)CO)C[C@@H]1C | 4 | 105* | 107* | 87 | 4 | 97*
C[C@@H]1CCCCO[C@H](CN(C)Cc2ccc(Cl)c(Cl)c2)[C@@H](C)CN([C@H](C)CO)C(=O)c2cc(N(C)C)ccc2O1 | / | 86 | / | / | / | /
C[C@@H]1CN([C@H](C)CO)C(=O)c2cc(NS(=O)(=O)c3cccs3)ccc2O[C@@H](C)CCCCO[C@H]1CN(C)S(=O)(=O)c1cccs1 | -1 | 28 | / | / | / | /
N#Cc1ccc(-c2ccc3c(c2)[C@@H]2[C@@H](CCN2C(=O)C2CC2)[C@@H](CO)N3)cc1 | 2 | 104* | 107* | 85 | -3 | 35*
Cc1ccc(S(=O)(=O)Nc2ccc3c(c2)C(=O)N([C@@H](C)CO)C[C@@H](C)[C@@H](CN(C)Cc2ccc(Cl)c(Cl)c2)O3)cc1 | 14 | 119* | 107* | 107* | 18 | 103*
O=C(CC1CC1)N[C@H]1CC[C@@H](CCNS(=O)(=O)c2ccc(F)cc2)O[C@H]1CO | 0 | -14 | / | / | / | /
C/C=C/c1ccc2c(c1)O[C@@H](CN(C)C(=O)c1ccc3c(c1)OCO3)[C@@H](C)CN([C@@H](C)CO)S2(=O)=O | 3 | 28 | / | / | / | /
C[C@@H](O)C#Cc1ccc([C@H]2[C@H]3CN(S(=O)(=O)c4ccccc4)CCCCN3[C@H]2CO)cc1 | -6 | 73 | / | / | / | /
COCC(=O)N1[C@H](C#N)[C@H](c2ccccc2)[C@@H]1CO | -1 | 29 | / | / | / | /
CCC(=O)NC[C@H]1[C@@H](c2ccc(-c3ccccc3)cc2)[C@H](CO)N1C(=O)C1CC1 | -2 | 98* | -19 | -22 | -10 | 8
O=C(Nc1ccc(Cl)cc1)N1C[C@H]2[C@@H](c3ccccc31)[C@H](CO)N2CC1CCCCC1 | 39 | 81 | / | / | / | /
N#C[C@H]1[C@H](c2ccc(C3=CCCCC3)cc2)[C@@H](CO)N1S(=O)(=O)c1cccc(F)c1 | 5 | 47 | / | / | / | /
Cc1ccc(S(=O)(=O)Nc2ccc3c(c2)C(=O)N([C@@H](C)CO)C[C@@H](C)[C@H](CN(C)Cc2ccc(-c4ccccc4)cc2)O3)cc1 | 28 | 89 | / | / | / | /
O=S(=O)(N[C@H]1CC[C@@H](CCn2cc(C3(O)CCCC3)nn2)O[C@@H]1CO)c1ccccc1 | -5 | -13 | / | / | / | /
Cc1noc(C)c1NC(=O)N(C)C[C@H]1OCCCC[C@@H](C)Oc2ccc(NS(=O)(=O)c3cn(C)cn3)cc2C(=O)N([C@H](C)CO)C[C@@H]1C | -1 | -8 | / | / | / | /
COc1ccc(-c2ccc([C@@H]3[C@@H](C#N)N(C(=O)C4CCCC4)[C@H]3CO)cc2)cc1 | 8 | 42 | / | / | / | /
C[C@@H]1CN([C@@H](C)CO)S(=O)(=O)c2ccc(C3=CCCC3)cc2O[C@@H]1CN(C)Cc1ccccc1 | 1 | 107* | ? | 68 | 33 | 106*
C[C@@H]1CN([C@@H](C)CO)C(=O)c2cccc(NC(=O)Nc3ccc(F)cc3)c2O[C@@H]1CN(C)C(=O)NC1CCCCC1 | -2 | -33 | / | / | / | /
C[C@@H](NC(=O)C[C@@H]1C=C[C@@H](NC(=O)CN2CCOCC2)[C@@H](CO)O1)c1ccccc1 | / | -7 | / | / | / | /
O=C(C1CC1)N1CC(=O)N2[C@H](C1)[C@H](c1ccc(-c3cccnc3)cc1)[C@@H]2CO | -6 | / | / | / | / | /
COc1ccc(S(=O)(=O)N2C[C@H](O)COC[C@H]3O[C@@H](CC(=O)NCCCN4CCOCC4)CC[C@@H]32)cc1 | / | 21 | / | / | / | /
Cn1cnc(CCNC(=O)C[C@H]2CC[C@@H]3[C@H](COC[C@@H](O)CN3C(=O)Nc3ccccc3)O2)c1 | 2 | 13 | / | / | / | /
N#Cc1cccc(-c2ccc3c(c2)[C@@H]2[C@@H](CCN2C(=O)c2ccncc2)[C@@H](CO)N3)c1 | -3 | 103* | 97* | 8 | 3 | 8
N#C[C@@H]1[C@@H](c2ccccc2C2=CCCC2)[C@H](CO)N1C(=O)CN1CCOCC1 | 1 | / | / | / | / | /
CC(C)NC(=O)N(C)C[C@@H]1OCCCC[C@H](C)Oc2ccc(NC(=O)Nc3ccc(C(F)(F)F)cc3)cc2C(=O)N([C@H](C)CO)C[C@@H]1C | -5 | 100* | 100* | 1 | 12 | 14
SMILES | C diff growth | T cruzi growth-1 | T cruzi growth-2 | T cruzi growth-3 | NIH3T3 tox | 3T3 cytotox 2
C[C@H](CO)N1C[C@H](C)[C@@H](CN(C)S(=O)(=O)c2ccc(Cl)cc2)OCCCC[C@H](C)Oc2ccc(NS(=O)(=O)c3ccc(Cl)cc3)cc2C1=O | 4 | 87 | / | / | / | /
O=C(C[C@H]1CC[C@@H]2[C@H](COC[C@H](O)CN2Cc2ccccc2)O1)N1CCOCC1 | 6 | 123* | 23 | 12 | 14 | 9
COc1cccc(S(=O)(=O)Nc2ccc3c(c2)OC[C@@H](C)N(Cc2ccccc2F)C[C@@H](C)[C@H](OC)CN(C)C3=O)c1 | / | 96* | 105* | 32 | 2 | -6
COc1ccc(-c2ccc([C@@H]3[C@@H](C#N)N(C(=O)C4CC4)[C@H]3CO)cc2)cc1 | -4 | 80 | / | / | / | /
COc1ccccc1-c1ccc([C@H]2[C@H](C#N)N(C(=O)C3CC3)[C@H]2CO)cc1 | 10 | 105* | 77 | 25 | 7 | ?
COc1ccc(NC(=O)Nc2ccc3c(c2)C(=O)N([C@@H](C)CO)C[C@@H](C)[C@H](CN(C)C(=O)C2CCCCC2)OCCCC[C@@H](C)O3)cc1 | -6 | ? | ? | 16 | -4 | -2
N#Cc1cccc(-c2ccc([C@@H]3[C@@H](CO)N4CCCCN(C(=O)Nc5ccc(F)cc5)C[C@H]34)cc2)c1 | 1 | 93 | / | / | / | /
CCC(=O)Nc1ccc2c(c1)C(=O)N(C)[C@@H]1CC[C@H](CC(=O)O)O[C@@H]1CO2 | 1 | -1 | / | / | / | /
CC=Cc1ccc2n(c1=O)C[C@@H]1[C@@H](CO)[C@H](C(=O)NCCC)[C@H]2N1C(=O)c1ccccc1F (mixture of isomers) | -2 | 100* | -4 | 11 | -10 | 4
C[C@@H]1CN([C@H](C)CO)C(=O)Cc2cc(NC(=O)Nc3cccc4ccccc34)ccc2O[C@H]1CN(C)S(=O)(=O)c1ccc(F)cc1 | -18 | 0 | / | / | / | /
Cc1ccc(S(=O)(=O)Nc2ccc3c(c2)C(=O)N([C@H](C)CO)C[C@H](C)[C@@H](CN(C)S(=O)(=O)c2ccc(F)cc2)OCCCC[C@@H](C)O3)cc1 | -6 | / | / | / | / | /
O=C(C[C@H]1CC[C@H]2[C@@H](COC[C@@H](O)CN2Cc2cc(F)ccc2F)O1)N[C@@H]1CCN(Cc2ccccc2)C1 | 6 | 99* | 70 | 66 | -5 | -9
CCCC(=O)N1CC2(CN(C(=O)Nc3cccc(F)c3)C2)c2c(n(C)c3cc(OC)ccc23)[C@H]1CO | 8 | / | / | / | / | /
CCC(=O)N(C)C[C@@H]1Oc2cc(C#CC3CCCCC3)ccc2S(=O)(=O)N([C@@H](C)CO)C[C@@H]1C | -3 | ? | 100* | 86 | 24 | 106*
COc1ccc(S(=O)(=O)N(C)C[C@@H]2Oc3cc(Br)ccc3S(=O)(=O)N([C@H](C)CO)C[C@@H]2C)cc1 | 7 | ? | 101* | 39 | 15 | 61*
COc1ccc(NC(=O)N(C)C[C@@H]2Oc3ncc(-c4cccnc4)cc3C(=O)N([C@H](C)CO)C[C@H]2C)cc1 | -1 | -150 | / | / | / | /
